Bioassay records from PubChem.
TWEAK Fn14 block: blocks TWEAK-Fn14 interaction in a reporter cell assay; TWEAK-stimulated Fn14 reporter cells, luciferase luminescence, 8 h; inhibition, % at 10 µM; hit rate 2% among 360,000; in the data active means inhibition above about 50%
TROY signal inh: inhibitors of TROY-dependent NF-kB signaling | Q293 LMP1-TROYcd NF-kB luciferase reporter, 4 h | inhibition, % at 10 µM | hit rate 0.98% among 360,000;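 active means compounds whose plate-normalised and pattern-corrected inhibition of the luciferase reporter signal at the single screening dose is 50% or more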
EBV LMP1 NFkB: inhibitors of Epstein-Barr LMP1-induced NF-kappaB reporter | LMP1-induced NF-kappaB luciferase reporter cells, luminescence | inhibition, % at 12.5 µM | hit rate 0.69% among 350,000 | AID 504558; in the data active means inhibition above about 41%;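 further: 0% = neutral control wells and 100% = reference inhibitor control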
Peg3 prom inh: Peg3 promoter activity inhibition; inhibition, % at 20 µM; AID 588405; HeLa PEG-Prom luciferase reporter, luminescence, overnight; hit rate 1.7% among 360,000;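 active means inhibition of at least 50% at 20 µM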
HIF-2a block: HIF-2a inhibition | 786-0 RCC cells HIF-2a reporter, luciferase luminescence, overnight | inhibition, % at 18.8 µM | hit rate 0.72% among 360,000 | AID 624352;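 active means inhibition of the luminescence signal of 40% or more relative to plate controls, in a single-dose primary screen at 18.75 µM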
MITF TRPM1 inh: MITF TRPM1 promoter inhibition in SK-MEL-5 cells. SK-MEL-5 TRPM1 promoter luciferase, 24 h. inhibition, % at 12.5 µM. hit rate 0.83% among 330,000;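 active means mean inhibition across replicates of 60% or more, whatever share of single replicates reaches that level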
Starred values were filed as active, the others as inactive; · = not tested or not shown. Shown are actives, neighbours in structure and some others; about 4% of the full set was active somewhere.

SMILES	TWEAK Fn14 block	TROY signal inh	EBV LMP1 NFkB	Peg3 prom inh	HIF-2a block	MITF TRPM1 inh
Clc1ccc(-c2cn3ccccc3n2)cc1	60*	8	-10	-171	-181	-16
COc1ccc(C2=NN(C(=O)CSC3=NN4CCCC(=O)N=C4S3)C(c3cccc(OC)c3OC)C2)cc1 (stereo not given)	11	16	77*	5	11	10
COc1cc(OC)cc(C2=Cc3ccccc3C(CC(C)=O)N2c2ccc(-c3cncnc3)cc2)c1 (stereo not given)	16	-20	·	·	15	·
O=C(Nc1c[nH]c(=O)[nH]c1=O)c1cccc([N+](=O)[O-])c1	-3	2	5	8	26	2
COc1ccc(-c2sc3cc(OC)c(OC)cc3c2C#CCCO)cc1	-38	-21	-10	-5	4	-18
COc1ccc(-c2csc(NC(=O)C3=NN(c4ccccc4)C(=O)CC3)n2)cc1	88*	36	8	-2	-141	24
CC1(C)C(=O)Nc2ccccc2N1C(=O)COc1ccccc1C#N	3	9	-3	13	2	10
Cc1nc(-c2ccccc2)cn(O)c1=O	64*	6	0	4	2	15
COc1ccc(-c2nc3ccccc3s2)cc1	75*	52*	34	7	11	26
C/C(=N\NC(=O)c1cc(C)nc2ccccc12)c1ccccn1	-141	23	29	46	-8	89*
CN1C(=O)C(=O)/C(=C(/O)c2ccc(Br)cc2)C1c1ccc(Cl)cc1 (stereo not given)	95*	-10	4	-6	9	-6
COc1ccc(C[C@H]2CN3C(=NC[C@@H]3Cc3ccccc3)N2CCNC(=O)CCC2CCCCC2)cc1	-19	-8	0	99*	5	98*
COc1ccc(N2CCN(C(=O)c3cc(-c4cc(OC)ccc4OC)nc4ccccc34)CC2)cc1	7	6	15	43	17	11
CCOc1ccc(Br)cc1C1C(C(=O)OC)=C(N)Oc2cc(N(C)C)ccc21 (stereo not given)	53*	5	-6	-19	-3	31
Cc1ccc(S(=O)(=O)N2CCCC2)cc1[N+](=O)[O-]	14	-7	3	6	2	-8
COc1cc2nc(N(CCCN(C)C)C(=O)c3ccc(C(=O)c4ccccc4)cc3)sc2cc1OC	1	1	-20	-25	4	3
COc1cccc(Nc2nc(C(N)Cc3ccc(Cl)cc3)cs2)n1 (stereo not given)	-6	-24	·	99*	12	·
Cc1ccnc(Nc2nc(-c3sc(C)nc3C)cs2)c1	84*	37	-27	4	-396	12
N#Cc1c(-c2ccc(F)cc2)cc(-c2cccnc2)nc1N	-17	10	5	53*	8	2
COc1cc(N)c(Cl)cc1C(=O)NC1CCN(Cc2ccccc2)CC1	-15	-1	92*	-3	3	6
Cn1c(O)c(N=NC(=O)CNC(=O)c2ccccc2)c2ccccc21	-12	-5	-1	-3	4	1
CSc1ccccc1NC(=O)c1ccc(CN2CCOCC2)cc1	-10	-19	-12	-70	-92	-1
COc1ccc(OC)c(NC(=O)Nc2cccnc2)c1	52*	-13	-3	7	-9	-15
CCOc1ccc2c(c1)/C(=C(\C(Cl)=C(Cl)Cl)[N+](=O)[O-])N2	9	3	-2	1	15	13
O=C(c1cc(-c2ccc(Br)cc2)on1)N1CCOCC1	55*	-2	2	-274	-114	-22
SMILES	TWEAK Fn14 block	TROY signal inh	EBV LMP1 NFkB	Peg3 prom inh	HIF-2a block	MITF TRPM1 inh
CCN(CC)S(=O)(=O)c1cc(NC(=O)CNc2cccc(S(=O)(=O)N3CCOCC3)c2)ccc1C	26	21	25	12	14	16
CCOc1ccc(CCN2C(=S)N([C@@H](CC(C)C)CN3CCCC3CN3C(=S)NC[C@@H]3Cc3ccc(O)cc3)C[C@@H]2Cc2ccc(O)cc2)cc1 (stereo not given in full)	47	11	9	87*	-48	15
O=[N+]([O-])c1ccc(-n2nnnc2-c2ccccc2)c([N+](=O)[O-])c1	87*	17	-13	12	17	98*
O=C(NCC1CCCO1)c1ccccc1NS(=O)(=O)c1ccc(Br)s1 (stereo not given)	0	11	6	-23	4	-2
c1ccc2nc(-c3nc4ccccc4[nH]3)ccc2c1	82*	49	-2	-24	-4	19
CCOC(=O)c1c(NC(=O)COc2ccccc2OCC)sc2c1CC(C)(C)NC2(C)C	4	-7	4	107*	18	84*
CCCc1c(-c2ccc(O)cc2)nn(-c2ccc(O)cc2)c1-c1ccc(O)cc1	1	75*	4	23	32	3
COc1ccc(-c2nc(CN3CCN(c4ncnc5ccccc45)CC3)c(C)o2)c(OC)c1	59*	29	17	19	13	32
N#Cc1ccc(C(=O)N2CCCCC2c2cc(C(=O)Nc3ccc4c(c3)OCO4)no2)cc1 (stereo not given)	13	6	·	1	-9	·
CNc1nc(NCc2ccccc2)c2ccccc2n1	-33	15	-37	-1	9	14
COc1ccc(OC)c(-c2cc(C(=O)Nc3ccccc3C(N)=O)c3ccccc3n2)c1	21	-40	·	54*	13	·
CC1=C(C(=O)N2CCCCCC2)CC(CC(=O)NCc2cccc3ccccc23)C(=O)N1CCC1=CCCCC1 (stereo not given)	-21	11	·	·	3	·
CCCCN1C(=O)C(CC(=O)NC2CCCC2)CC(C(=O)N(C(C)C)C(C)C)=C1C (stereo not given)	-17	11	3	-11	0	·
Cc1ccc(C(=O)Nc2ccccc2C(=O)NCc2ccco2)cc1S(=O)(=O)N1CCCCC1	52*	-27	-25	35	-6	8
CCOc1ccc(/C=C/C(=O)c2ccc(-c3ccccc3)cc2)cc1	0	-4	0	28	2	-2
COCCN(C(=O)COC(=O)CSc1ccccc1)c1c(N)n(Cc2ccccc2)c(=O)[nH]c1=O	1	-13	3	13	12	7
Cc1cc(OCc2cc(C(=O)N3CCC(Oc4cccnc4)CC3)no2)cc(C)c1Cl	27	50*	-3	16	-36	2
O=C(Nc1ccc(S(=O)(=O)N2CCCC2)cc1)c1ccc(CN2CCc3ccccc3C2)cc1	68*	33	18	33	15	32
Cc1cc(-c2nn(-c3ccccc3)cc2/C=C2\SC(N)=NC2=O)ccc1OC(C)C	33	-2	-37	78*	4	-6
CN(C)C(=O)N1CCN(S(=O)(=O)c2ccc3ccccc3c2)CC1	101*	-8	0	11	8	-16
CC(c1nccs1)N(C)C(=O)c1cn(Cc2cccc3ccccc23)nn1 (stereo not given)	-15	-30	-6	-170	-142	-45
CCOc1ccc2nc(N/C(N)=N/C(=S)Nc3ccc(OC)cc3)nc(C)c2c1	-11	-9	-1	8	-17	-5
COc1ccc(N2C(=O)/C(=C/c3ccc([N+](=O)[O-])cc3)C=C2c2ccccc2)cc1	14	-42	3	-26	7	49
CCOc1ccc(NC(=O)C2C3C=CC4(O3)C2C(=O)N(Cc2cccnc2)C4C(=O)NC2CCCCC2)cc1 (stereo not given)	36	-10	1	8	0	7
Cc1cccc(NC(=O)c2nc[nH]c2C(=O)NCCCNC(=O)c2[nH]cnc2C(=O)Nc2cccc(C)c2)c1	33	16	-2	93*	5	-14
